Measurements published in ChEMBL document CHEMBL4513141, “CO-ADD screening of NIH (USA) - Clinical Collection” (2021).
Entries with a potency or affinity are not part of this list.

tested on: Candida albicans; details: 20 µM

SMILES	Inhibition
Cl.FC(F)(F)c1cccc(N2CCNCC2)c1 [N- (3-TRIFLUOROMETHYLPHENYL)PIPERAZINE HYDROCHLORIDE (TFMPP)]	4.36%
Cl.O=C1CC2(CCCC2)CC(=O)N1CCCCN1CCN(c2ncccn2)CC1 [BUSPIRONE HYDROCHLORIDE]	5.32%
Cl.Oc1ccc2c3c1OC1C(O)CC[C@@]4(O)[C@@H](C2)N(CC2CCC2)CC[C@]314 (some centres undefined)	2.98%
CC(C)c1cccc(C(C)C)c1O [PROPOFOL]	2.62%
O.O=P1(N(CCCl)CCCl)NCCCO1 (centres undefined) [CYCLOPHOSPHAMIDE]	0.13%
CCC(COC(=O)c1cc(OC)c(OC)c(OC)c1)(c1ccccc1)N(C)C.O=C(O)/C=C\C(=O)O (centres undefined)	3.77%
Cc1ncc2n1-c1ccc(Cl)cc1C(c1ccccc1F)=NC2.Cl [MIDAZOLAM HYDROCHLORIDE]	3.62%
CCOC(=O)C1=C(COCCN)NC(C)=C(C(=O)OC)C1c1ccccc1Cl (centres undefined) [AMLODIPINE]	4.94%
Cc1ccnc2c1NC(=O)c1cccnc1N2C1CC1 [NEVIRAPINE]	2.39%
CC(=O)CC(c1ccccc1)c1c([O-])c2ccccc2oc1=O.[Na+] (centres undefined) [WARFARIN SODIUM]	3.09%
CN1C(=O)CN=C(c2ccccc2)c2cc(Cl)ccc21 [DIAZEPAM]	2.62%
Br.COc1ccc2c3c1O[C@H]1C[C@@H](O)C=C[C@@]31CCN(C)C2 [GALANTAMINE HYDROBROMIDE]	3.12%
COc1cc(N)c(Cl)cc1C(=O)NC1CN2CCC1CC2.Cl.O (centres undefined) [ZACOPRIDE HYDROCHLORIDE]	5.47%
Br.CN1[C@@H]2CC(OC(=O)[C@H](CO)c3ccccc3)C[C@H]1[C@@H]1O[C@@H]12.O.O.O (some centres undefined)	2.39%
CC(=O)[C@H]1CC[C@H]2[C@@H]3CCC4=CC(=O)CC[C@]4(C)[C@H]3CC[C@]12C [PROGESTERONE]	11.4%
NC1=NC(=O)C(c2ccccc2)O1 (centres undefined) [PEMOLINE]	1.75%
C[N+]1(CCC(C(N)=O)(c2ccccc2)c2ccccc2)CCCCC1.[Br-] [FENPIVERINIUM BROMIDE]	3.32%

SMILES	Inhibition
C[N+]1(C)CCC(OC(=O)C(O)(c2ccccc2)C2CCCC2)C1.[Br-] (centres undefined) [GLYCOPYRRONIUM BROMIDE]	3.65%
CC(C)NCC(O)c1ccc(O)c(O)c1.Cl (centres undefined) [ISOPROTERENOL HYDROCHLORIDE]	2.42%
CN1[C@@H]2CC[C@H]1C[C@@H](OC(=O)c1c[nH]c3ccccc13)C2.Cl	3.12%
CN[C@@H]1C[C@@H](c2ccc(Cl)c(Cl)c2)c2ccccc21.Cl [INDATRALINE HYDROCHLORIDE]	2.5%
O=C(O[C@@H]1Cc2c(O)cc(O)cc2O[C@@H]1c1cc(O)c(O)c(O)c1)c1cc(O)c(O)c(O)c1 [EPIGALOCATECHIN GALLATE]	3.47%
C[C@]12CCC(=O)C=C1CC[C@@H]1[C@@H]2CC[C@@]2(C)[C@H]1CC[C@]2(C)O [METHYLTESTOSTERONE]	4.22%
CC[C@]1(O)CC[C@H]2[C@@H]3CCC4=CCCC[C@@H]4[C@H]3CC[C@@]21C [ETHYLESTRENOL]	4.07%
CCC1(c2ccc(N)cc2)CCC(=O)NC1=O (centres undefined) [AMINOGLUTETHIMIDE]	2.63%
C[N+]1(C)CCCC(OC(=O)C(O)(c2ccccc2)c2ccccc2)C1.[Br-] (centres undefined) [MEPENZOLATE BROMIDE]	4.42%
COC(=O)C1=C(C)NC(C)=C(C(=O)OC)C1c1ccccc1[N+](=O)[O-] [NIFEDIPINE]	4.72%
C[C@H](CCC(=O)O)[C@H]1CC[C@H]2[C@@H]3[C@@H](O)C[C@@H]4C[C@H](O)CC[C@]4(C)[C@H]3CC[C@]12C [URSODIOL]	3.21%
Cl.O.Oc1ccc2c3c1O[C@H]1c4[nH]c5ccccc5c4C[C@@]4(O)C(C2)N(CC2CC2)CC[C@]314	6.31%
CN1C(=O)COc2c(C(=O)NC3CN4CCC3CC4)cc(Cl)cc21.Cl (centres undefined)	2.68%
CCOC(=O)c1cncn1[C@H](C)c1ccccc1 [ETOMIDATE]	0.03%
C=C(C)[C@@H]1[C@H]2OC(=O)[C@@H]1[C@]1(O)C[C@H]3O[C@]34C(=O)O[C@H]2[C@]14C.CC(C)(O)[C@@H]1[C@H]2OC(=O)[C@@H]1[C@]1(O)C[C@H]3O[C@]34C(=O)O[C@H]2[C@]14C	2.79%
Cl.NCC(O)c1ccc(O)c(O)c1 (centres undefined)	4.08%
Cl.NCCc1ccc(O)c(O)c1 [DOPAMINE HYDROCHLORIDE]	-0.19%
